Experimental data from PubChem BioAssay (NCATS).
Results filed as inconclusive are left out. Calls of active or inactive are those of the source. Unless noted, calls come from the whole dose curve; as a rule, active = well fitted curve in either direction with a large enough effect (not every such curve was filed as active); inconclusive = small, poorly fitted or top-dose-only effect, or another doubt; inactive = flat fitted curve, though single readings scatter.

Legend:
[1] = target: Lysosomal acid glucosylceramidase (Homo sapiens) (UniProt P04062); assay: Glucocerebrosidase-p2 (AID 348; in the data active = potency below about 10 µM; note: potency is the fitted concentration of half-maximal effect); details: purified GBA, blue fluorogenic substrate, 40 min
In short: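 Normal human glucocerebrosidase (0.2 nM) with blue fluorogenic substrate (80 uM final) in citrate/phosphate pH 5.9 with 10mM sodium taurocholate, 0.01% tween-20; 40 min RT, NaOH/glycine stop; fluorescence Ex 365/Em 440; AC50 from a titration from 0.6 nM upwards.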

[2] = AP1 Signaling Pathway (AID 357); details: ME-180 AP-1-bla reporter, EGF-induced, beta-lactamase ratio, 5 h; at 7.69 µM (top of the series) unless noted;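 note: ME-180 reporter cells stimulated with EGF at its EC50 level; % is set by controls: 0 for no effect and ±100 for the full control effect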
In short: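 Cells are seeded overnight, exposed to compound titrations and an EC50 level of EGF for 5 hours at 37 °C, then loaded with CCF4 dye for 2.5 hours. Beta-lactamase activity under the AP-1 element is read as a blue/green ratio.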

[3] = target: Cytochrome P450 1A2 (Homo sapiens) (UniProt P05177); assay: p450-cyp1a2 (AID 410; calls by dose curve; note: potency is the fitted concentration of half-maximal effect;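 for activity change, negative = inhibition: -100% = full effect of reference inhibitor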)
In short: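 O-Demethylation of luciferin 6' methyl ether by human CYP1A2 is monitored as luciferase luminescence. Substrate sits at Km (100uM); enzyme is 20nM. Values are scaled to 57 uM furafylline as maximal inhibition.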

[4] = NFAT Signaling Pathway (AID 444); details: Jurkat NFAT-bla M1, carbachol, beta-lactamase ratio, 5 h; at 7.69 µM (top of the series) unless noted;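 note: carbachol stimulus at about its EC50 of 1 µM final; % is set by controls: 0 for no effect and ±100 for the full control effect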
In short: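 Read-out: CCF4 FRET ratio (460 nm/530 nm) after 1 h RT dye loading, used for %activity and AC50 from titration series. Cells: Jurkat NFAT-β-lactamase/M1 line, treated with compound plus 1 uM carbachol for 5 h, 37 °C.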

[5] = Stat Signaling Pathway (AID 446); details: ME-180 SIE beta-lactamase reporter, IL-6 stimulated, 5 h; at 7.69 µM (top of the series) unless noted;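 note: ME-180 cervical cancer cells given 40 pM IL-6 alongside compound; SIE-controlled beta-lactamase reporter measured as 460/530 nm FRET emission ratio; % is set by controls: 0 for no effect and ±100 for the full control effect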
In short: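 FRET read-out (405 nm excitation, 460/530 nm emission) of a beta-lactamase reporter under a STAT-inducible element in ME-180 cervical carcinoma cells. Cells with compound receive 40 pM IL-6 for 5 h. Values are normalised to AC90 stimulation and AC90 JAK-inhibitor controls.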

[6] = target: Glucocorticoid receptor (Homo sapiens) (UniProt P04150); assay: GR-GFP Redistribution (AID 450;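 active = compounds whose dose series gives a full or clear partial fitted curve of increased nuclear translocation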; note: potency is the fitted concentration of half-maximal effect); details: U2OS GR-GFP nuclear translocation, laser cytometry, 2 h
[7] = target: Glucocorticoid receptor (Homo sapiens) (UniProt P04150); assay: GR-EFC Redistribution (AID 451; calls by dose curve; note: potency is the fitted concentration of half-maximal effect); details: CHO-K1 GR-EFC translocation, beta-gal luminescence, 2 h
In short: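 Translocation of GR-ED fusion to nuclear EA restores b-gal, read by luminescence after 1 h room-temperature detection. Engineered CHO-K1 biosensor cells, 1,000/well, exposed 2 h at 37 C to titrations up to 46 uM final.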

[8] = target: Mitogen-activated protein kinase 10 (Mus musculus) (UniProt Q61831); assay: JNK3 AlphaScreen Assay (AID 530);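 note: kinase came from lysate of stimulated human HepG2 cells; signal reports phosphorylation of biotinylated GST-cJun 1-79 at Ser73 with 10 µM ATP; % is set by controls: 0 for no effect and ±100 for the full control effect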
In short: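 qHTS titrations with 15 min compound pre-incubation before adding ATP (10 uM final). Read-out: AlphaScreen of Ser73-phosphorylated biotin-GST-cJun using HepG2 lysate JNK3 activated by IL-1β and TNFα.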

[9] = target: 3',5'-cyclic-AMP phosphodiesterase 4B (Homo sapiens) (UniProt Q07343); assay: qHTS Assay for Inhibitors of PDE-IV (AID 607; active = well fitted activation curve with a large enough effect in the main read-out, with a control signal flat, not every such curve was filed as active; note: % of control where 0% means no effect)
In short: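 Cell-based read-out of cAMP via a modified cyclic nucleotide-gated channel and membrane potential dye (535/590 nm) in HEK293 cells expressing PDE4 endogenously. Compounds tested up to 22.9 uM final; 100 uM RO 20-1724 reference.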

[10] = target: Cytochrome P450 3A4 (Homo sapiens) (UniProt P08684); assay: qHTS Assay for Activators of Cytochrome P450 3A4 (AID 885; active = well fitted curve in the direction sought with a large enough effect; an effect the other way counts as inactive or inconclusive; note: nearly all actives have a fitted effect of over 65% in size)
In short: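 Luminescent readout of luciferin formed from 25 uM Luciferin-PPXE (KM level) by 20 nM CYP3A4 in 200 mM KPO4, with 60 min NADPH-driven reaction at room temperature after 10 min compound exposure. Ketoconazole (57 uM) defined 100% inhibition.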

[11] = Primary qHTS for small molecule stabilizers of the endoplasmic reticulum resident proteome: Secreted ER Calcium Modulated Protein (SERCaMP) assay (AID 1508630; active = well fitted curve in the direction sought with a large enough effect; an effect the other way counts as inactive or inconclusive; note: % is set by controls: 0 for no effect and ±100 for the full control effect)
In short: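 The SH-SY5Y reporter protocol was run at 3 concentrations up to 38.3 uM (primary) or 11 concentrations (follow-up): 16 h compound, 100 nM thapsigargin for 4 h, then extracellular luciferase luminescence.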

[12] = target: Cytochrome P450 3A4 (Homo sapiens) (UniProt P08684); assay: qHTS Assay for Inhibitors and Substrates of Cytochrome P450 3A4 (AID 884; active = well fitted curve in the direction sought with a large enough effect; an effect the other way counts as inactive or inconclusive; note: nearly all actives have a fitted effect of over 50% in size; note: potency is the fitted concentration of half-maximal effect)
In short: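 Luminescent readout of luciferin produced by CYP3A4 (20 nM) dealkylation of Luciferin-PPXE, 25 uM (its KM). NADPH-driven reaction ran 60 min at RT after 10 min compound preincubation; data scaled to 57 uM ketoconazole as 100% inhibition.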

[13] = target: Cytochrome P450 2C19 (Homo sapiens) (UniProt P33261); assay: qHTS Assay for Inhibitors and Substrates of Cytochrome P450 2C19 (AID 899; active = well fitted curve in the direction sought with a large enough effect; an effect the other way counts as inactive or inconclusive; note: potency is the fitted concentration of half-maximal effect; nearly all actives have a fitted effect of over 60% in size)
In short: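 5nM enzyme + 10uM Luciferin-H EGE (=KM), 50mM KPO4; cpd pin-transferred, 10 min 37C; NADPH regen, 60 min 37C; stopped w/ luciferin detection reagent, 20 min; luminescence. Normalized to 57uM ketoconazole (AC100).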

[14] = Confirmation and Secondary Assay for Modulators of Hemoglobin Beta Chain Splicing at IVS2 654 locus (AID 910; active = well fitted curve in the direction sought with a large enough effect; an effect the other way counts as inactive or inconclusive;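 note: HeLa cells stably carrying EGFP split by mutant beta-globin IVS2-654 intron; per-well total GFP intensity by laser scanning cytometry after 2-day treatment; % of control where 0% means no effect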)
In short: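 Readout: per-well total peak green fluorescence (488 nm ex, 500–520 nm em) from objects 5–250 µm, reflecting correct splicing of an EGFP-654 reporter. Compounds were applied for 2 days at 37 °C to overnight-plated HeLa EGFP-654 cells; controls were DMSO and 500 nM IVS2-654 PNA.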

[15] = Confirmation and Secondary Assay for Modulators of Hemoglobin Beta Chain Splicing at IVS2 705 locus (AID 930; active = well fitted curve in the direction sought with a large enough effect; an effect the other way counts as inactive or inconclusive;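 note: HeLa cells stably expressing the EGFP-705 splicing reporter; GFP fluorescence per well restored by corrected splicing of the IVS2-705 intron in EGFP; % of control where 0% means no effect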)
In short: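 First, HeLa EGFP-705 cells are seeded at 500/well in Optimem with 2% FCS and left overnight. Next, compound or DMSO is added for 2 days. Finally wells are laser-scanned and total peak GFP intensity scored.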

[16] = qHTS Assay for Lipid Storage Modulators (AID 1519; calls by dose curve); details: Drosophila S3 cells, BODIPY lipid droplet/cell ratio, laser cytometry, cells loaded with oleic acid; for activity change, negative = inhibition: at 57.5 µM (top of the series)
In short: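 Cells seeded at 5,000 per well were treated with compounds over a concentration series and loaded with oleic acid (400 uM, as added). Lipid droplet fluorescence (488 nm excitation, 500-530 nm channel) was read by laser-scanning cytometry and normalized to 20 uM Triacsin C.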

[17] = target: Ubiquitin carboxyl-terminal hydrolase 1 (Homo sapiens) (UniProt O94782); assay: Inhibitors of USP1/UAF1: Pilot qHTS (AID 504865; active = well fitted curve in the direction sought with a large enough effect; an effect the other way counts as inactive or inconclusive;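 note: rhodamine fluorescence freed from ubiquitin-rhodamine substrate followed over time; top concentration of the series differs between compounds; % is set by controls: 0 for no effect and ±100 for the full control effect; nearly all actives have a fitted effect of over 35% in size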)
In short: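 USP1/UAF1 complex at 1 nM preincubated 15 min at room temperature with compound, then Ub-Rho substrate added at 150 nM final. Fluorescence (480/540 nm) read kinetically in 50 mM HEPES pH 7.8, 0.5 mM EDTA, 1 mM TCEP, 0.1 mg/ml BSA, 0.01% Tween-20.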

[18] = target: Cytochrome P450 2D6 (Homo sapiens) (UniProt P10635); assay: qHTS Assay for Inhibitors and Substrates of Cytochrome P450 2D6 (AID 891; active = well fitted curve in the direction sought with a large enough effect; an effect the other way counts as inactive or inconclusive; note: potency is the fitted concentration of half-maximal effect; nearly all actives have a fitted effect of over 60% in size)
In short: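 Luminescent read-out of luciferin formed by 5 nM human CYP2D6 demethylating 30 uM Luciferin-ME EGE (Km level) over 60 min at room temperature after NADPH regeneration addition. Data normalized to full inhibition by 1.43 uM quinidine.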

[19] = qHTS Assay for Identification of Small Molecule Agonists for Hypoxia Response Element Signaling Pathway (AID 914; active = well fitted activation curve with a large enough effect in the signal ratio, with a control signal flat, not every such curve was filed as active; the % refers to the signal ratio; note: potency is the fitted concentration of half-maximal effect; for activation: % of control where 0% means no effect); details: ME-180 (cervical carcinoma) HRE-bla reporter, beta-lactamase ratio, CoCl2, 17 h; activation: stronger effect = higher value
In short: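 Positive modulation of EC50 CoCl2-induced hypoxia response element signaling is measured in ME-180 cells with a beta-lactamase reporter. Compounds are titrated, incubation runs 17 hours, and %Activity derives from the blue/green ratio.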

[20] = measured here: cell count channel max response
[21] = measured here: lipid channel max response

Sequence of Glucocorticoid receptor (Homo sapiens) (P04150 whole entry, looked up, the tested form may be a part): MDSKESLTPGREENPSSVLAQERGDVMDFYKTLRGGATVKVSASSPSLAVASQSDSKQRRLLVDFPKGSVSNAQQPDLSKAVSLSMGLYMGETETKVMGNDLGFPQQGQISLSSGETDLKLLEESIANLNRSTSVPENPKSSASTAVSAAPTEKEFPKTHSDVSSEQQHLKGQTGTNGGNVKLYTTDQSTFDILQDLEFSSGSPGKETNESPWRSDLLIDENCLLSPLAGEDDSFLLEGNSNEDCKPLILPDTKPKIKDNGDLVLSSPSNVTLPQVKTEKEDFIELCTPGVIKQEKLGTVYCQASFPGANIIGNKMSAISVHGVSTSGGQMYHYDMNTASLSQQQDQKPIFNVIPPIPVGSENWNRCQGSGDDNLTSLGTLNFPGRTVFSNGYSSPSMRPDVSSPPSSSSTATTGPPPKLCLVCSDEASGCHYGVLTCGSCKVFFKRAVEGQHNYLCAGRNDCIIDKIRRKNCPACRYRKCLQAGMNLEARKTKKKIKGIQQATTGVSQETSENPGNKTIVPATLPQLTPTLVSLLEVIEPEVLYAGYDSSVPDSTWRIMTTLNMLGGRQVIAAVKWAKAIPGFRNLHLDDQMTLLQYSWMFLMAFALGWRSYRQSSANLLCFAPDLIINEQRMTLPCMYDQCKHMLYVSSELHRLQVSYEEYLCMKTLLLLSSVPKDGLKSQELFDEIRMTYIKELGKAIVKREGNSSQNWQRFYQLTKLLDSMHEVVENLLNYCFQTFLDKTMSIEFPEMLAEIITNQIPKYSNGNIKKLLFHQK
Sequence of Lysosomal acid glucosylceramidase (Homo sapiens) (P04062 whole entry, looked up): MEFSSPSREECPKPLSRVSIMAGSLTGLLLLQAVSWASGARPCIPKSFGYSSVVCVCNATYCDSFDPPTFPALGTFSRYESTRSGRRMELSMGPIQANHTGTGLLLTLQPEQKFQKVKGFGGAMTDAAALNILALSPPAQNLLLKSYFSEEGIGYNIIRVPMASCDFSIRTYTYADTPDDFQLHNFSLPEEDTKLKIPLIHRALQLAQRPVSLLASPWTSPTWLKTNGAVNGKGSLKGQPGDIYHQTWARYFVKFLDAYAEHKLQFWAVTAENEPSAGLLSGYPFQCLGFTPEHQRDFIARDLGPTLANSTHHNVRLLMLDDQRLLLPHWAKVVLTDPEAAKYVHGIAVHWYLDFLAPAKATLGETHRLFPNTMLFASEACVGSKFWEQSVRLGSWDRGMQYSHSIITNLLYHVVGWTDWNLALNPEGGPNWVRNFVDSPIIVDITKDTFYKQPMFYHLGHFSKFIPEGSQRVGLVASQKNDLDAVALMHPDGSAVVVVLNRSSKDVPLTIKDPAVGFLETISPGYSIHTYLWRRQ
Sequence of Cytochrome P450 3A4 (Homo sapiens) (P08684 whole entry, looked up): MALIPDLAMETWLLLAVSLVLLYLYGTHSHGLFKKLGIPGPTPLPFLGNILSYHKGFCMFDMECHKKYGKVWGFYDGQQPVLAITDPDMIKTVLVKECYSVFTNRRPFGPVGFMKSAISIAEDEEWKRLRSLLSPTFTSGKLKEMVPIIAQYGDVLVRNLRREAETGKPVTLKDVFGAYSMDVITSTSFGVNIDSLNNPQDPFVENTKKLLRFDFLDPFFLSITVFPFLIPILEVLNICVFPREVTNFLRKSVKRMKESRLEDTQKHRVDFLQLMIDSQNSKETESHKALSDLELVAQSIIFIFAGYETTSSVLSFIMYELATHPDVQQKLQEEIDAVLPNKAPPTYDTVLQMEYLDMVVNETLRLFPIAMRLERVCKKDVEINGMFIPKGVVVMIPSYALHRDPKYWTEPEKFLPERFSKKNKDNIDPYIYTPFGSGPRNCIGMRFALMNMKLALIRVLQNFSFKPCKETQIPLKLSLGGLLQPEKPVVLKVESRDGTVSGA
Sequence of Ubiquitin carboxyl-terminal hydrolase 1 (Homo sapiens) (O94782 whole entry, looked up): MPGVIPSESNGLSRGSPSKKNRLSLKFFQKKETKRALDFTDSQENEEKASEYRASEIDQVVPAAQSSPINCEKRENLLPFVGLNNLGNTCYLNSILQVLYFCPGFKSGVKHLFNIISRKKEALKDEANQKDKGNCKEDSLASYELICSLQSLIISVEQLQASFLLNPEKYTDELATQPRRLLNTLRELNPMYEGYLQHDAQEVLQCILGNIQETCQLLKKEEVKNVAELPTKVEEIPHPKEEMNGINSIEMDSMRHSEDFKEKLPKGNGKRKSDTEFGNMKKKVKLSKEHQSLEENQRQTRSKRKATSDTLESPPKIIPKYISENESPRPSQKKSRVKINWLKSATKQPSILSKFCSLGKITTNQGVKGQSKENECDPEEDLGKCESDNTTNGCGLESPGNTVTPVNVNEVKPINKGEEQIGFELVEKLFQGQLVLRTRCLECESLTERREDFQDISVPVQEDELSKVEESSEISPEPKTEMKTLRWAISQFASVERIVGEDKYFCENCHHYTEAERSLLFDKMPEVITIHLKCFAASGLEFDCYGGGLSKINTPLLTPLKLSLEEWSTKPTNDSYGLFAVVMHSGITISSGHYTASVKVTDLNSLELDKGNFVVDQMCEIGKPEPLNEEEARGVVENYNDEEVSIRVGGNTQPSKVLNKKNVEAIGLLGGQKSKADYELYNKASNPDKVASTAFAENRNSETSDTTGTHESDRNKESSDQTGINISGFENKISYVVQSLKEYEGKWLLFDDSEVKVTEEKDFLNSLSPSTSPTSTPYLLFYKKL
Sequence of Cytochrome P450 1A2 (Homo sapiens) (P05177 whole entry, looked up): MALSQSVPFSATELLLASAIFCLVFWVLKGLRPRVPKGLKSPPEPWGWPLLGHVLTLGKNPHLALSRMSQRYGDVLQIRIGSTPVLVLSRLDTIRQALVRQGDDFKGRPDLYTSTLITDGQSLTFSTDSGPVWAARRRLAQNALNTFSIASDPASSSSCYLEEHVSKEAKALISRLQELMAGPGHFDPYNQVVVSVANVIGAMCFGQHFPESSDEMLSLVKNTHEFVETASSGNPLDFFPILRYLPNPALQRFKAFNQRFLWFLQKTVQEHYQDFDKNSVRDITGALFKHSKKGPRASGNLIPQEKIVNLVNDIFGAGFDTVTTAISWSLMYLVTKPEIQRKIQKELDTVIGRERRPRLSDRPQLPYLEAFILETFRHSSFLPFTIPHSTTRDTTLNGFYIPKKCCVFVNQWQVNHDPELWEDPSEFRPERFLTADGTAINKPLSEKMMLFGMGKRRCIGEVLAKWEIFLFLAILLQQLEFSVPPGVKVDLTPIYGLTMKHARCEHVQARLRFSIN
Sequence of 3',5'-cyclic-AMP phosphodiesterase 4B (Homo sapiens) (Q07343 whole entry, looked up): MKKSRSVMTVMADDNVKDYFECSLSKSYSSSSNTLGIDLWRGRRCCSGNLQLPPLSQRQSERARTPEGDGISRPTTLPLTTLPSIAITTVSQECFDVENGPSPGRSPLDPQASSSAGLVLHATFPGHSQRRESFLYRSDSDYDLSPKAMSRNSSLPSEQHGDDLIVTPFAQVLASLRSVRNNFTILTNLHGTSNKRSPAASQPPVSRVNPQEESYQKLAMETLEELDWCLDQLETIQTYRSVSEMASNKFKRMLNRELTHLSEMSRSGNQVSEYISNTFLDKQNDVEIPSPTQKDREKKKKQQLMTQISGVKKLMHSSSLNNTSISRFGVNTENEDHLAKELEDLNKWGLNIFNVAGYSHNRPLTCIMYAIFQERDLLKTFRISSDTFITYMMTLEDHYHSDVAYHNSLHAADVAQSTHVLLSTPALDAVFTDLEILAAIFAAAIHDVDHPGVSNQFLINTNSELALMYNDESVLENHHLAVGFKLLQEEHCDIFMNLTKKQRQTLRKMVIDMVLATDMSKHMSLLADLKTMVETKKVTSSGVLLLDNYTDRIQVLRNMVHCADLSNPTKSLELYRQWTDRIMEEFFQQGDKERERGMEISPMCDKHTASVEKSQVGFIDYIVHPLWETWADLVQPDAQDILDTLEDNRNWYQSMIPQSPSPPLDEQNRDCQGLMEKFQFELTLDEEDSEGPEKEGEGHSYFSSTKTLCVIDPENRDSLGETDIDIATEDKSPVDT
Sequence of Cytochrome P450 2C19 (Homo sapiens) (P33261 whole entry, looked up): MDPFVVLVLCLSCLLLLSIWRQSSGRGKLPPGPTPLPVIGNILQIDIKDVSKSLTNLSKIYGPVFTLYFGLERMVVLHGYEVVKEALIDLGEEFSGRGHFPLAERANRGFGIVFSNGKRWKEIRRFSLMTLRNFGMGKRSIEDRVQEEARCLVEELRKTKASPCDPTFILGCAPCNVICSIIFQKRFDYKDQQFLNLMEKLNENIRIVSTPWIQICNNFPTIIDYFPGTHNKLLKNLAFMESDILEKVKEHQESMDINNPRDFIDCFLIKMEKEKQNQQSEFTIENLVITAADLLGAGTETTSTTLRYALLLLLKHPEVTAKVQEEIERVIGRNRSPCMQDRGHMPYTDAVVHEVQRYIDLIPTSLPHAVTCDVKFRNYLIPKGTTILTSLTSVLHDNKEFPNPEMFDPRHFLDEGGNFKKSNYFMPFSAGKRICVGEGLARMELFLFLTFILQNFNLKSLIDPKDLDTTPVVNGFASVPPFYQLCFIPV
Sequence of Cytochrome P450 2D6 (Homo sapiens) (P10635 whole entry, looked up): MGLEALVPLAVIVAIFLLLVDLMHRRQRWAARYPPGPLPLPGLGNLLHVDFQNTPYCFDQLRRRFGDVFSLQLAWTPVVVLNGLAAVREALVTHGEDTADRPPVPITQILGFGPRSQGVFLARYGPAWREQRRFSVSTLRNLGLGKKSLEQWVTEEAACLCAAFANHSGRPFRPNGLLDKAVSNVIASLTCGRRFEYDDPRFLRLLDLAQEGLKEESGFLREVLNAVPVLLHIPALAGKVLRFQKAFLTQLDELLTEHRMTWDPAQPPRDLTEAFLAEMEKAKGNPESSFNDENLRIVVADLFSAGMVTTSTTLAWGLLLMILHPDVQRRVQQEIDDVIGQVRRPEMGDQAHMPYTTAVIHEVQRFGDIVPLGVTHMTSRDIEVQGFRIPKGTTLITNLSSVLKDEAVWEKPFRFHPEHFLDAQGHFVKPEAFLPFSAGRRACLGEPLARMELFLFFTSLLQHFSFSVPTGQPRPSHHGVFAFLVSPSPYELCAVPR

Cc1nc2cnc(Nc3ccccc3)nc2n(C)c1=O
active: Potency [3] 1.26 µM
inactive: Potency [1] > 11.4 µM | activity change, negative = inhibition [2] -16.6% | activity change, negative = inhibition [4] -8.95% | activity, negative = inhibition [5] -15.2% | Potency [6] > 9.22 µM | Potency [7] > 46 µM | outcome [8] | Potency [9] | Potency [10] | Potency [11]

COCC(=O)N1CCC2(CC1)CCN(c1ccccn1)CC2
inactive: Potency [1] > 11.4 µM | activity change, negative = inhibition [2] -16.4% | Potency [3] | activity change, negative = inhibition [4] -3.68% | activity, negative = inhibition [5] -8.73% | Potency [7] > 46 µM | outcome [8] | Potency [9] | Potency [11]

COCCNc1cc(-c2ccccc2C(F)(F)F)ncn1
inactive: Potency [1] > 11.4 µM | activity change, negative = inhibition [4] 1.43% | activity, negative = inhibition [5] 11% | Potency [6] > 46 µM | Potency [7] > 46 µM | outcome [8] | Potency [9] | Potency [12] | outcome [14] | outcome [15] | activity change, negative = inhibition [16] 7.86% | Potency [17] | Potency [11]
16.6%: max response [16, 20]
active: Potency [3] 15.8 µM | Potency [13] 7.94 µM
25.3%: max response [16, 21]

Cc1cccc(CNc2ncncc2-c2ccc3c(c2)OCO3)c1
inactive: activity change, negative = inhibition [2] -0.728% | activity change, negative = inhibition [4] -2.79% | activity, negative = inhibition [5] -19.6% | Potency [6] > 46 µM | Potency [7] > 46 µM | outcome [8] | Potency [10] | outcome [14] | activation [19] -16.9% | outcome [15] | activity change, negative = inhibition [16] 12.7% | Potency [11]
7.25%: max response [16, 20]
active: Potency [3] 0.126 µM | Potency [12] 0.251 µM | Potency [18] 6.31 µM
23.1%: max response [16, 21]

CS(=O)(=O)N1CCC[C@@]2(CCN(C(=O)Nc3ccccc3)C2)C1
16.4%: max response [16, 20]
17.6%: max response [16, 21]
inactive: Potency [1] > 11.4 µM | Potency [3] | activity change, negative = inhibition [4] 17.3% | activity, negative = inhibition [5] -10.3% | Potency [7] > 46 µM | outcome [8] | Potency [9] | activity change, negative = inhibition [16] 0.904% | Potency [11]

CN1CCN(c2ncc3nc(-c4cccs4)c(=O)n(CCC#N)c3n2)CC1
inactive: Potency [1] > 11.4 µM | Potency [6] > 9.22 µM | Potency [7] > 46 µM | outcome [8] | Potency [9] | Potency [10] | activity change, negative = inhibition [16] 0.733% | Potency [17] | Potency [11]
9.27%: max response [16, 21]
active: Potency [3] 15.8 µM | Potency [19] 3.16 µM
11.3%: max response [16, 20]

CC(=O)NCCNc1ccnc(-c2ccccc2C(F)(F)F)n1
8.35%: max response [16, 20]
active: Potency [3] 15.8 µM
inactive: Potency [1] > 11.4 µM | activity change, negative = inhibition [4] -3.29% | activity, negative = inhibition [5] 11.9% | Potency [6] > 46 µM | Potency [7] > 46 µM | outcome [8] | Potency [9] | Potency [10] | activity change, negative = inhibition [16] 4.45% | Potency [17] | Potency [11]
14.6%: max response [16, 21]
